# Data taken from the OligoGym collection.
# How the values were obtained:
# Experiment in all cases: pooled miR-30 sensor sort-seq; sequence = guide strand
# Settings in all cases: shRNA
# [1] = target: C20orf112
# [2] = target: C1orf64
# [3] = target: C1orf84
# [4] = target: C20orf54
# [5] = target: C2orf82
# [6] = target: C6orf105
# [7] = target: C6orf58
# [8] = target: C9orf172
# [9] = target: C9orf30
# [10] = target: C8orf86
# [11] = target: C9orf100
# [12] = target: CA8
# [13] = target: CADM4
# [14] = target: CAPNS2
# [15] = target: CBWD1
# [16] = target: CCDC102B
# [17] = target: CCDC56
# Note: reference of the scale not given here.
sequence,measurement,setting,value
TTGTCTCGCTCTCACAGGCAGC,sensor-assay potency score (higher = more potent),[1],-1.65
ATTGGTGGGGTGACAAGCCCTC,sensor-assay potency score (higher = more potent),[2],-0.204
TTGGTGCAGATGACTGAGGAAC,sensor-assay potency score (higher = more potent),[3],-1.39
ATTAACAGGAACACCTGCCCAG,sensor-assay potency score (higher = more potent),[3],0.146
TTAACAGGAACACCTGCCCAGC,sensor-assay potency score (higher = more potent),[3],-1.3
TTGACTGTGGAGGTTCTGCGGG,sensor-assay potency score (higher = more potent),[1],-0.683
TTCAGTGAGTCCTTGACTGTTC,sensor-assay potency score (higher = more potent),[2],0.426
TAAGTCTTCATTGGTGGGGTGA,sensor-assay potency score (higher = more potent),[2],-0.373
ATCTCAGTGACATTGACGCAGG,sensor-assay potency score (higher = more potent),[4],-1.25
TTCTCCTCTAGATACCCCTGGC,sensor-assay potency score (higher = more potent),[4],-0.528
TTAGCCTCGGGAACCTCCTGGG,sensor-assay potency score (higher = more potent),[2],-0.502
TCGTCATCATCTGCCGTCGGGG,sensor-assay potency score (higher = more potent),[1],-1.61
ATGTAAGTCTTCATTGGTGGGG,sensor-assay potency score (higher = more potent),[2],-0.782
TGTAAGTCTTCATTGGTGGGGT,sensor-assay potency score (higher = more potent),[2],0.329
TTCATCAAACAAGATCTCCCCT,sensor-assay potency score (higher = more potent),[3],0.55
TTTCATGCTGAGGTCCGTGGGC,sensor-assay potency score (higher = more potent),[1],-0.763
TTCTTGTCTCGCTCTCACAGGC,sensor-assay potency score (higher = more potent),[1],-0.87
TTCCCTTCTAACACCCTTGGGC,sensor-assay potency score (higher = more potent),[4],0.125
TCATCAAACAAGATCTCCCCTG,sensor-assay potency score (higher = more potent),[3],-0.444
TTCATTAACAGGAACACCTGCC,sensor-assay potency score (higher = more potent),[3],0.858
TTCCCCACAGAACACGATGTAA,sensor-assay potency score (higher = more potent),[2],-1.15
TAGATCTCTAGACGCATCCGCT,sensor-assay potency score (higher = more potent),[1],0.0864
TTTCAGTGAGTCCTTGACTGTT,sensor-assay potency score (higher = more potent),[2],-0.901
TTGATGGAATCGTAGCTCCCAG,sensor-assay potency score (higher = more potent),[1],-1.02
TTCCTGTTCAGACAGCATCTCC,sensor-assay potency score (higher = more potent),[3],-0.954
ATCGTCGTCATCATCTGCCGTC,sensor-assay potency score (higher = more potent),[1],-0.187
TAGCCTCGGGAACCTCCTGGGG,sensor-assay potency score (higher = more potent),[2],-1.66
AAGTTGAAGACCTCACAGGCGC,sensor-assay potency score (higher = more potent),[2],-0.73
TCAATAACAAAAGTCAGGTGAG,sensor-assay potency score (higher = more potent),[2],-0.224
ATTGTCCTCATGGTCATCGTGG,sensor-assay potency score (higher = more potent),[1],-0.617
TTCATCTTGTCATTGTCCTCAT,sensor-assay potency score (higher = more potent),[1],0.226
TTTCATTAACAGGAACACCTGC,sensor-assay potency score (higher = more potent),[3],0.405
TGGTCCAGCCGCTCCTGCGCGG,sensor-assay potency score (higher = more potent),[5],-1.68
TTGTAGAGAAAGAGGATCCAGA,sensor-assay potency score (higher = more potent),[6],-0.578
TTTCTGTACAAAGATAACCTAT,sensor-assay potency score (higher = more potent),[7],-0.334
TTGGCCTCGACGAACTCGCAAA,sensor-assay potency score (higher = more potent),[8],-1.39
TATACTTTTCTACTAAAGCCAG,sensor-assay potency score (higher = more potent),[9],-0.895
TTTGTCTCTCTGTTCGCTGCTC,sensor-assay potency score (higher = more potent),[10],-0.0258
TTGTTGATGGTGTTCTTCCTCA,sensor-assay potency score (higher = more potent),[9],-0.2
TGAAGCCGTACAAACCTCCGGA,sensor-assay potency score (higher = more potent),[11],0.131
TAGTAGGTGTAGCAGCTGTGGC,sensor-assay potency score (higher = more potent),[8],-1.29
ATCACTTTTCTTACATTCCAGC,sensor-assay potency score (higher = more potent),[9],-1.2
TTGTCAGTGATGGTGATCTCGG,sensor-assay potency score (higher = more potent),[8],-1.12
ATGATCATGCACATGAAGGGGC,sensor-assay potency score (higher = more potent),[8],0.238
TTATTGAGAACTTCCATTTTTA,sensor-assay potency score (higher = more potent),[9],-0.9
TTCTTGGTAGCGCCGCTCGGTC,sensor-assay potency score (higher = more potent),[11],-1.6
TATGAGTCGCTGGGCGTCGGGG,sensor-assay potency score (higher = more potent),[8],-1.22
ATCTGGAGTAGCTTGGTCCAGG,sensor-assay potency score (higher = more potent),[11],-1.26
TTGAACATGGTCTCGGTGCGCC,sensor-assay potency score (higher = more potent),[8],-0.301
TTGGTTATAGAGCTCCAAGTGG,sensor-assay potency score (higher = more potent),[11],-0.209
TTTATTGAGAACTTCCATTTTT,sensor-assay potency score (higher = more potent),[9],-0.999
TTCAGAAGACTATAACAGCTTC,sensor-assay potency score (higher = more potent),[9],-0.358
TCGGTCTCTAGCAGCTCCCGGG,sensor-assay potency score (higher = more potent),[11],-1.38
TTGATGTCCTGGTACACGGTCG,sensor-assay potency score (higher = more potent),[8],-0.476
TAGTAGGCGTCGAAGGTTGGGC,sensor-assay potency score (higher = more potent),[8],-0.683
TATTCTGACAGCTGAACACGAG,sensor-assay potency score (higher = more potent),[9],-0.517
TTATCCTGTGTTCCTCCTCTGC,sensor-assay potency score (higher = more potent),[9],-1.19
TCAGACTGTGGTACCAGCGTGA,sensor-assay potency score (higher = more potent),[11],0.191
TTAAATGAGGAAACAGGCCATT,sensor-assay potency score (higher = more potent),[9],-1.27
TATTTTTCTTTAGCTGCTCCTG,sensor-assay potency score (higher = more potent),[11],-0.997
TAATCAACTCCTCAGCTGGGAG,sensor-assay potency score (higher = more potent),[10],-1.02
TTGATGGTCAGGGCTGTTGGGA,sensor-assay potency score (higher = more potent),[11],-1.1
TTTTCTTACATTCCAGCACATA,sensor-assay potency score (higher = more potent),[9],-1.58
TTATAGAGCTCCAAGTGGCGGC,sensor-assay potency score (higher = more potent),[11],-0.479
TCTCGGACAGGGACAGTGCGGC,sensor-assay potency score (higher = more potent),[8],-0.804
TTACAGGTTACTGACCGCCAAG,sensor-assay potency score (higher = more potent),[9],-1.66
TCATCAGGTCGTCCTCGTCGGC,sensor-assay potency score (higher = more potent),[8],-1.75
TTTCCTTCCCTTCTGTCCCAAA,sensor-assay potency score (higher = more potent),[10],-1.07
AAATTGGTTATAGAGCTCCAAG,sensor-assay potency score (higher = more potent),[11],-1.5
TACCTTCCGAAGTCCTCCGTGT,sensor-assay potency score (higher = more potent),[8],-0.162
TCTTTGTCTCTCTGTTCGCTGC,sensor-assay potency score (higher = more potent),[10],-0.625
TAAGCAGTAGCTTCTCATGAGG,sensor-assay potency score (higher = more potent),[11],-1.31
TAGGTGTAGCAGCTGTGGCAGG,sensor-assay potency score (higher = more potent),[8],-0.976
AGAACTTCCATTTTTATCCTGT,sensor-assay potency score (higher = more potent),[9],-0.0866
TTTCTTTAGCTGCTCCTGCAGG,sensor-assay potency score (higher = more potent),[11],-0.717
TTCTTTGGAATATACAGCCATT,sensor-assay potency score (higher = more potent),[12],-0.749
TAGATGAAGACAAACAACGCAG,sensor-assay potency score (higher = more potent),[12],0.00396
TTGAAGAAGAGGGTCTGCCGGG,sensor-assay potency score (higher = more potent),[13],0.128
TTCTGCCGTACCGAGCACCAGA,sensor-assay potency score (higher = more potent),[13],-1.21
TATACTGAGCTGCTGCAGCCTC,sensor-assay potency score (higher = more potent),[14],-0.467
AAGCAACTTGTCTAGTAGCTTC,sensor-assay potency score (higher = more potent),[15],-0.327
ATCAACACCATCTAGATTGGGC,sensor-assay potency score (higher = more potent),[16],0.0383
TCGTCTTCTAGCTCATCTAGGA,sensor-assay potency score (higher = more potent),[17],-0.614
TAGAATCCAGAGGGTCACCAGC,sensor-assay potency score (higher = more potent),[17],-1.25
